This is an account of results in PubChem BioAssay (EPA / NIEHS).

A short description of assay [1]: ATG_CRE_CIS: Attagene CIS-FACTORIAL HepG2 Assay for human cAMP Responsive Element (CRE) binding protein 3 (AID 2282926). Particulars: HepG2 CRE cis-reporter, Attagene multiplexed mRNA; actives raise or lower the signal. Summed up:
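Human liver HepG2, transient MRTU transfection, 24 h compound exposure. Total RNA → oligo(dT) RT → PCR → 6-FAM primer extension → HpaI cut → CE. Activity called both directions vs DMSO.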

Assay [2] addresses CCAAT/enhancer-binding protein beta (Homo sapiens) (UniProt P17676). In words: ATG_C_EBP_CIS: Attagene CIS-FACTORIAL HepG2 Assay for human CCAAT/Enhancer Binding Protein (C/EBP) beta (AID 2282927). As to conditions: HepG2 Attagene cis-factorial transcription factor reporter; actives raise or lower the signal. Summed up:
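Endogenous C/EBPb-driven reporter transcripts measured in transfected human HepG2 cells at 24 h via RT-PCR and capillary electrophoresis of labelled fragments. Activity fitted in both directions relative to DMSO baseline.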

A short description of assay [3]: ATG_CMV_CIS: Attagene CIS-FACTORIAL HepG2 Assay for human CMV (Internal Marker) (AID 2282928).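 Note: endpoint acts as a background internal control marker rather than a target.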 Particulars: HepG2 CMV promoter reporter, transcription factor profiling; actives raise or lower the signal. Summed up: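 Endogenous transcription factor activity read in HepG2 via transfected cis-promoter reporter units. After 24 h dosing, reporter mRNA measured by RT-PCR/capillary electrophoresis; gain or loss of signal fit relative to DMSO.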

A short description of assay [4]: ATG_DR4_LXR_CIS: Attagene CIS-FACTORIAL HepG2 Assay for human Liver X Receptor (LXR), DR4 submotif (AID 2282929). As to conditions: HepG2 Attagene DR4 cis-reporter, mRNA transcription; actives raise or lower the signal. An outline of the steps: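 HepG2, transient MRTU transfection, cis-element (DR4) promoter; 24 h compound exposure; total RNA → oligo(dT) RT → PCR → 6-FAM primer extension → HpaI cut → CE. Gain/loss vs DMSO, bidirectional fit.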

For assay [5], the target named is Aryl hydrocarbon receptor (Homo sapiens) (UniProt P35869). Nature of the assay: ATG_Ahr_CIS: Attagene CIS-FACTORIAL HepG2 Assay for human Aryl Hydrocarbon Receptor (Ahr) (AID 2282930). Particulars: HepG2 AhR cis-factorial reporter transcription; actives raise or lower the signal. An outline of the steps:
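Reporter mRNA levels, quantified by RT-PCR and fluorescent capillary electrophoresis, reflect endogenous AhR transcriptional activity in HepG2 cells carrying transfected cis-promoter reporter constructs. Readout at 24 h post-dose; gain or loss fitted against DMSO baseline.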

The nature of assay [6]: ATG_AP_1_CIS: Attagene CIS-FACTORIAL HepG2 Assay for human Activator Protein 1 (AP-1) (AID 2282931). As to conditions: HepG2 Attagene cis-factorial AP-1 reporter mRNA; actives raise or lower the signal. Summed up: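 Transient MRTU transfection of HepG2 → 24 h chemical treatment → RNA isolation, RT-PCR, 6-FAM labelling, HpaI digest → capillary electrophoresis. Fit: bidirectional, DMSO negative control.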

The nature of assay [7]: ATG_AP_2_CIS: Attagene CIS-FACTORIAL HepG2 Assay for human Activator Protein 2 (AP-2) (AID 2282932). As to conditions: HepG2 AP-2 cis-reporter, Attagene transcription factor profiling; actives raise or lower the signal. An outline of the steps: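 Step one: transient transfection of HepG2 with reporter transcription units. Step two: 24 h chemical exposure. Step three: RNA extraction, RT-PCR, labelled fragment analysis by capillary electrophoresis; DMSO serves as baseline.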

The target of assay [8] is Retinoic acid receptor alpha (Homo sapiens) (UniProt P10276). In words: ATG_DR5_RAR_CIS: Attagene CIS-FACTORIAL HepG2 Assay for human Retinoic Acid Receptor Alpha (RARE), DR5 submotif (AID 2282934). As to conditions: HepG2 Attagene cis-factorial RARE DR5 reporter, mRNA; actives raise or lower the signal. An outline of the steps:
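Reporter transcripts from a DR5-regulated unit, measured via RT-PCR plus capillary electrophoresis, reflect endogenous RAR activity in transiently transfected human HepG2 liver cells. Exposure lasted 24 h; gain or loss of signal scored against DMSO.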

Assay [9] concerns the target Transcription factor E2F1 (Homo sapiens) (UniProt Q01094). Nature of the assay: ATG_E2F_CIS: Attagene CIS-FACTORIAL HepG2 Assay for human E2F Transcription Factor 1 (AID 2282935). As to conditions: HepG2 Attagene cis-reporter, E2F reporter RNA transcripts; actives raise or lower the signal. Summed up: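 Total RNA from 24 h-treated, reporter-transfected HepG2 cells undergoes DNase I treatment, oligo(dT) reverse transcription, PCR and 6-FAM primer extension before capillary electrophoresis.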

The nature of assay [10]: APR_HepG2_P-H2AX_72hr: Apredica 72-hour HepG2 Assay for H2AX Phosphorylation (AID 2282916).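 Note: phospho-histone H2A.x immunostain intensity per cell marking DNA damage.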 Particulars: imaging, actives raise or lower the signal. Summed up:
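Following 72 hr treatment with 0.39–200 uM compound, HepG2 cells were formaldehyde-fixed, permeabilized and stained for phospho-H2A.x; signal was measured by high-content imaging and fitted bidirectionally against DMSO controls.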

A short description of assay [11]: APR_HepG2_MitoMembPot_72hr: Apredica 72-hour HepG2 Assay for Mitochondrial Membrane Potential (AID 2282917). Particulars: imaging, actives raise or lower the signal. Summed up:
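Membrane potential read by MitoTracker Red CMXRos (250 nM, 30 min, pre-fixation) fluorescence imaging of HepG2 after 72 hr exposure. Ten concentrations, 0.39–200 uM, duplicate wells, 0.5% DMSO; fitted in both directions against DMSO baseline.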

Assay [12] can be described thus: APR_HepG2_MitoticArrest_72hr: Apredica 72-hour HepG2 Assay for Mitotic Arrest (AID 2282918). Particulars: high-content imaging, actives raise or lower the signal. Summed up:
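Read-out is phospho-histone H3 immunofluorescence with Hoechst nuclear segmentation, imaged at 20x. Human HepG2 liver cells received ten concentrations (0.39–200 uM, final DMSO 0.5% v/v) for 72 hr before fixation. Gain or loss of signal was fitted relative to DMSO.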

Assay [13] in a line: APR_HepG2_MicrotubuleCSK_72hr: Apredica 72-hour HepG2 Assay for Microtubule CSK Stabilty (AID 2282919). Particulars: HepG2 microtubule cytoskeleton, high-content imaging, actives raise or lower the signal. Summed up:
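Read-out is tubulin fluorescence intensity from high-content imaging of HepG2 cells, with nuclei identified by Hoechst 33342. Treatment lasts 72 h at 0.39–200 uM, and curves are fitted bidirectionally against the DMSO negative control.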

Assay [14] in a line: APR_HepG2_StressKinase_72hr: Apredica 72-hour HepG2 Assay for Stress Kinase (AID 2282921). As to conditions: HepG2 stress kinase (phospho-c-Jun) imaging, actives raise or lower the signal. Summed up:
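Fluorescence intensity of Cy3-tagged anti-phospho-c-Jun antibody, quantified per cell from Hoechst-defined nuclei across six images per well, served as the read-out following 72 h exposure (0.39–200 uM, 0.5% v/v DMSO).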

The nature of assay [15]: APR_HepG2_StressKinase_24hr: Apredica 24-hour HepG2 Assay for Stress Kinase (AID 2282922). As to conditions: HepG2 stress kinase (phospho-c-Jun) imaging, actives raise or lower the signal. An outline of the steps: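 HepG2, 24 hr dosing, 0.39–200 uM in duplicate, 0.5% DMSO; formaldehyde fix (3.7%), 0.5% Triton X-100; anti-phospho-c-Jun + Cy3 secondary, Hoechst counterstain; ArrayScan imaging; bidirectional curve fit vs DMSO baseline.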

The nature of assay [16]: APR_HepG2_p53Act_72hr: Apredica 72-hour HepG2 Assay for p53 Activation (AID 2282923).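 Note: average cellular p53 protein immunofluorescence intensity in HepG2 cells.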 Particulars: high-content imaging, actives raise or lower the signal. Summed up:
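HepG2 monolayers receive test compounds in duplicate at ten concentrations (0.39 through 200 uM) for 72 hr. They are then formaldehyde-fixed, antibody-labelled for p53, Hoechst-stained and imaged, with activity fitted bidirectionally versus DMSO.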

Assay [17] is described as follows: APR_HepG2_MitoMass_72hr: Apredica 72-hour HepG2 Assay for Mitochondrial Mass (AID 2282924).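 Note: MitoTracker Red CMXRos stain intensity per cell imaged as mitochondrial mass.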 As to conditions: high-content imaging, actives raise or lower the signal. An outline of the steps:
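HepG2, 72 hr cmpd, 10 conc 0.39–200 uM in dup, DMSO 0.5% v/v. MitoTracker Red CMXRos 250 nM 30 min pre-fix; formaldehyde 3.7% fix 30 min RT. HCS imaging, gain/loss fit vs DMSO.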

Assay [18] in a line: APR_HepG2_NuclearSize_72hr: Apredica 72-hour HepG2 Assay for Nuclear Size (AID 2282925). As to conditions: high-content imaging, actives raise or lower the signal. Summed up:
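HepG2; cpd 0.39–200 uM, 10 conc, duplicate; 72 h; DMSO 0.5% v/v; fix 3.7% formaldehyde 30 min RT; Triton permeabilization; Hoechst 2 ug/mL; HCS imaging 20x; nuclear diameter; gain/loss fit vs DMSO.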

A short description of assay [19]: ATG_BRE_CIS: Attagene CIS-FACTORIAL HepG2 Assay for human Bone Morphogenetic Protein (BMP) Response Element (BRE) (AID 2282933). Particulars: HepG2 BMP response element reporter, Attagene transcription factor profiling; actives raise or lower the signal. Summed up: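 Endogenous transcription factor activity at a BMP response element was monitored in transfected HepG2 cells 24 h after dosing. Fluorescent RT-PCR products were resolved by capillary electrophoresis, and activity was fitted in both directions versus DMSO.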

“And” between values parts separate entries of the source, which are not always exact repeats. Equal values may be shown once. Some compounds were tested as several samples or in several runs, with calls that do not always agree. The source made the active and inactive calls. Rule for the calls: active = hit-call score of the fitted dose curve at least 0.9, where 1 is the maximum; inactive = score below 0.9.

Sequence of CCAAT/enhancer-binding protein beta (Homo sapiens) (P17676 whole entry, looked up, the tested form may be a part): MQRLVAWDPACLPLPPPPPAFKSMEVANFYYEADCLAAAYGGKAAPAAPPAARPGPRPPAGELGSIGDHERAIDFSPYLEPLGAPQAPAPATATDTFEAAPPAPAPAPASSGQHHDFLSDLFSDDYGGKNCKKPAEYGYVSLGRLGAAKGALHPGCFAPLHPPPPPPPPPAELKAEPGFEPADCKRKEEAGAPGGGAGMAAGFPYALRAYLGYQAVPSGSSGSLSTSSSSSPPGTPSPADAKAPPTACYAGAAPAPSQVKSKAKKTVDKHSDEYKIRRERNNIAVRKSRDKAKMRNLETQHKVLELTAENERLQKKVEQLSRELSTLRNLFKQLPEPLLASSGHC
Sequence of Aryl hydrocarbon receptor (Homo sapiens) (P35869 whole entry, looked up): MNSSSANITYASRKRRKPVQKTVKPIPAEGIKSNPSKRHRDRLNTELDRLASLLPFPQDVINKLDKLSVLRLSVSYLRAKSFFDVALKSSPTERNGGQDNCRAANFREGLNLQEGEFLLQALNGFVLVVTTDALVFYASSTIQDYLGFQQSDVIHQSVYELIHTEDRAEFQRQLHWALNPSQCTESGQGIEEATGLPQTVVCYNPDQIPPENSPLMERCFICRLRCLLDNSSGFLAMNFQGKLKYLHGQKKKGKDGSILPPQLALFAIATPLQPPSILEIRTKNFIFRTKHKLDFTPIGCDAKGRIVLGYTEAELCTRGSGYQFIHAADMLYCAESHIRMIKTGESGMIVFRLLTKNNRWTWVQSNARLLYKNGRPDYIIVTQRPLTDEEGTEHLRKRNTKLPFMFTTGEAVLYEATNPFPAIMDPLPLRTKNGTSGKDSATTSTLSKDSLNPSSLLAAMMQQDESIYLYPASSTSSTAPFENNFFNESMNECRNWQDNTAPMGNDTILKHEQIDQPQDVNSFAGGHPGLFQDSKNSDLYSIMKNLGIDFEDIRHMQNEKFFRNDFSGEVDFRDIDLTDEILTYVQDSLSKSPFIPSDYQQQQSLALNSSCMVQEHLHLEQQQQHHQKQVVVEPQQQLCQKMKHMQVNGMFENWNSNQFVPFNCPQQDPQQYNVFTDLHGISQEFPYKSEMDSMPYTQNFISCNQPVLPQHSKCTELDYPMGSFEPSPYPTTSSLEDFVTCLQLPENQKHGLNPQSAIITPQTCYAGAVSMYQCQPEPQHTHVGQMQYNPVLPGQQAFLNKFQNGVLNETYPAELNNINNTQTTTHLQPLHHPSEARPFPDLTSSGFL
Sequence of Retinoic acid receptor alpha (Homo sapiens) (P10276 whole entry, looked up): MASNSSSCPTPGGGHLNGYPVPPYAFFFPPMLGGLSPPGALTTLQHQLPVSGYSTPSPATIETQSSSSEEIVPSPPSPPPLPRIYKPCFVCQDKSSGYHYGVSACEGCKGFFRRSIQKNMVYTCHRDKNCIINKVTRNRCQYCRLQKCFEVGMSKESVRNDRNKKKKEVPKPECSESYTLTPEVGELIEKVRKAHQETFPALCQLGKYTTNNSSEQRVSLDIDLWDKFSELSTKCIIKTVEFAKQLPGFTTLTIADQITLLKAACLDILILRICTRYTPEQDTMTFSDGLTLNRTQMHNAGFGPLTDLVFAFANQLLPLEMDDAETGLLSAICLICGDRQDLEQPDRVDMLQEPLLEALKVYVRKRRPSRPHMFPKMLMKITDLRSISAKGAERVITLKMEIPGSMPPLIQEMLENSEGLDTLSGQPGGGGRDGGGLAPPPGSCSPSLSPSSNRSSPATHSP
Sequence of Transcription factor E2F1 (Homo sapiens) (Q01094 whole entry, looked up): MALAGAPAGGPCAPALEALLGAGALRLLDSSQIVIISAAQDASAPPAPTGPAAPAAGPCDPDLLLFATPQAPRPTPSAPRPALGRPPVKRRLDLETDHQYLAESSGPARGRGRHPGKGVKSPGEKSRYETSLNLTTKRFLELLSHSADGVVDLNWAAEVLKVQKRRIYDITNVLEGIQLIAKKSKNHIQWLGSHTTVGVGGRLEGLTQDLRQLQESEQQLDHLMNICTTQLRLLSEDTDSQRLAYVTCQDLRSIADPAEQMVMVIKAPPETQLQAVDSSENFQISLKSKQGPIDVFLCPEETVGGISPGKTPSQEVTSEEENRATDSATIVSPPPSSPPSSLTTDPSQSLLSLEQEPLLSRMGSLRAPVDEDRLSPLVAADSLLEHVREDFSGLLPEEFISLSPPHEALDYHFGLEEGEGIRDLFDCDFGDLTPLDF

What is called AC50 is the concentration giving half of the maximal activity seen. `OCC(O)CO`: the call in assay [1], in assay [2], in [3], in assay [4], in assay [5] and in [6] was inactive. For the same compound, the compound was classed as inactive in assay [7], in assay [8] and in assay [9]. Further, the AC50 in assay [5] was 33.3 µM (active).
For `CCCCCCCCCc1ccc(O)cc1`, the compound was classed as inactive in assay [10], in assay [11], in [12], in [13], in assay [14] and in [15]. Also, the result in assay [16], in assay [17], in [18], in [1], in [2] and in [3] was inactive. In addition, the compound was called inactive in assay [4], in assay [5], in [6], in assay [7], in assay [8] and in [9]. The AC50 in assay [4] was 30.2 µM (active) and 11.1 µM (active); in assay [6], 178 µM (active); in assay [7], 169 µM (active).
`Nn1cnnc1`: the compound was called inactive in assay [10], in assay [11], in assay [12], in assay [13], in assay [14] and in [15]. In addition, the compound was classed as inactive in assay [16], in [17], in assay [18], in assay [1], in assay [2] and in [3]. Also, the compound was classed as inactive in [4], in [5], in assay [6], in [7], in assay [8] and in assay [9].
For `CC1=C2C[C@H]3[C@@H](CC=C4C[C@@H](O)CC[C@@]43C)[C@@H]2CC[C@]12O[C@@H]1C[C@H](C)CN[C@H]1[C@H]2C`, the AC50 in assay [10] was 50 µM (active); in [12], 16.5 µM (active); in [17], 41.2 µM (active); in assay [2], 13.9 µM (active); in assay [4], 13.3 µM (active); in assay [19], 13.3 µM (active). In addition, the outcome in assay [11], in assay [13], in assay [14], in [15], in assay [16] and in assay [18] was inactive. The compound was classed as inactive in [1], in assay [3], in [5], in assay [6], in assay [7] and in [8]. Also, in assay [9], the compound was classed as inactive.
Turning to `Cc1cccc([N+](=O)[O-])c1`, the call in assay [10], in assay [11], in assay [12], in assay [13], in assay [14] and in assay [15] was inactive. The call in assay [16], in assay [17], in assay [18], in assay [1], in [2] and in assay [3] was inactive. Further, the result in [4], in assay [5], in [6], in [7], in [19] and in assay [8] was inactive. Moreover, in [9], the result was inactive.
As for `Nc1ccc(-c2ccc(N)cc2)cc1`, the figures for the AC50 in [10] and in assay [16] were 104 µM (active) and 106 µM (active), respectively. In addition, the outcome in [11], in assay [12], in assay [13], in [14], in assay [15] and in assay [17] was inactive. In addition, the compound was called inactive in [18], in assay [1], in assay [2], in [3], in assay [4] and in assay [5]. In addition, the outcome in assay [6], in [7], in assay [8] and in assay [9] was inactive.
